This is part of a sample that, as a whole, favours compounds with a hit. Of some 79,000 tested, about 15% had one in any assay. Rule as the data show it: active = growth inhibition above about 70%; inactive = the rest. Where a SMILES comes first, the peptide text is derived from it. [ ]: non-standard residue; d: D form. The star is where a group is joined. ξ: configuration not given here. ξF = NC(Cc1ccccc1)C(=O)O; Cbz = O=C(OCc1ccccc1)*; Sar = CNCC(=O)O
Assays:
[1] = NCI Yeast Anticancer Drug Screen. Data for the rad50 strain (AID 155);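 also: 0% = growth of vehicle-only cultures of the same strain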; details: S. cerevisiae rad50 strain growth inhibition; at 50.0 µM; active compounds read high
How it was run: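 DNA repair mutant yeast, compound exposure, growth read-out; inhibition is taken relative to vehicle.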

[2] = NCI Yeast Anticancer Drug Screen. Data for the mec2-1 strain (AID 157); details: S. cerevisiae mec2-1 strain, at 50.0 µM, active compounds read high
How it was run: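 Each compound was tested on mec2-1 yeast, a strain altered in DNA damage repair or cell cycle control. Growth inhibition is reported relative to vehicle.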

[3] = NCI Yeast Anticancer Drug Screen. Data for the sgs1 mgt1 strain (AID 161);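 also: 0% = growth of cultures given vehicle only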; details: S. cerevisiae sgs1 mgt1 strain, at 50.0 µM, active compounds read high
How it was run: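 Inhibition of yeast growth, normalised to vehicle-treated controls, is reported for a strain bearing genetic alterations in DNA damage repair.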

[4] = NCI Yeast Anticancer Drug Screen. Data for the cln2 rad14 strain (AID 165);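 also: 0% = growth equal to vehicle treated cultures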; details: S. cerevisiae cln2 rad14 strain, at 50.0 µM, active compounds read high
How it was run: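 Test compounds were added to cln2 rad14 yeast cultures; inhibition of growth was then determined by comparison with vehicle treatment.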

[5] = NCI Yeast Anticancer Drug Screen. Data for the bub3 strain (AID 167); details: S. cerevisiae bub3 mutant strain, at 50.0 µM, active compounds read high
How it was run: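 In this screen, a yeast mutant lacking normal mitotic checkpoint function is challenged with compound. Relative growth versus vehicle gives the inhibition value.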

[6] = NCI Yeast Anticancer Drug Screen. Data for the mlh1 rad18 strain (AID 175); details: S. cerevisiae mlh1 rad18 strain growth inhibition; at 50.0 µM; active compounds read high
How it was run: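 Inhibition values reflect reduced growth of mutant yeast versus vehicle-treated controls following compound exposure; the mutations affect DNA damage repair.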

Measured: growth inhibition

O=C(O)c1cc2ccccc2o1
inactive: [1] 11.6% | [2] 0.95% | [3] 16.9% | [4] 20.6% | [5] -2.6% | [6] 30%

O=S1c2ccccc2S(=O)c2ccccc21 (configuration not stated)
inactive: [1] -0.2% | [2] -6.25% | [3] 1.4% | [4] -0.55% | [5] 0.95% | [6] 1.15%

O=C(O)CCC(=O)Nc1cc([N+](=O)[O-])ccc1OCc1ccccc1
inactive: [1] 3.75% | [2] -7.55% | [3] -5.35% | [4] -12.4% | [5] -0.95% | [6] 3.5%

BrC1=C(c2ccccc2)SC(Br)=C(c2ccccc2)S1
inactive: [1] 1.55% | [2] 4.45% | [3] 1.2% | [4] 21.7% | [5] 5.45% | [6] 3.75%

OCc1cc2ccccc2c2c3c(ccc12)OCO3
inactive: [1] 39.9% | [2] 4.6% | [3] 20.7% | [4] -37.9% | [5] -1.05% | [6] 15.9%

C[C@H](C(=O)C12CC3CC(CC(C3)C1)C2)[C@H](O)c1ccccc1
inactive: [1] 5.85% | [2] 4.7% | [3] -10.8% | [4] 17% | [5] -11.5% | [6] -18.2%

C/C(=N\NS(=O)(=O)c1ccc([N+](=O)[O-])cc1)c1ccc[n+]([O-])n1
inactive: [1] -19.2% | [2] -18.6% | [3] -13.6% | [4] -2.75% | [5] 2.15% | [6] -34%

c1cc(Sc2nc(Sc3ccncc3)nc(Sc3ccncc3)n2)ccn1
inactive: [1] 5.15% | [2] 8.6% | [3] 14.8% | [4] 39.2% | [5] -9.7% | [6] -7.25%

Nc1nc2c(-c3ccc([N+](=O)[O-])cc3)nnn2c2ccccc12
inactive: [1] 12.7% | [2] 5.5% | [3] 37% | [4] 9.7% | [5] 22.2% | [6] 25.3%

CCCCCCC(Br)CCCC (configuration not stated)
inactive: [1] 15.6% | [2] -8.85% | [3] 14% | [4] -15.2% | [5] -7.75% | [6] -4.9%

COc1ccc(Cl)c(C(=O)O)c1
inactive: [1] 19.1% | [2] 6.9% | [3] 4.1% | [4] 21.4% | [5] 6.85% | [6] 28.4%

CSc1ccc(NC(=O)Nc2cc(C)c(C)cc2C)cc1
inactive: [1] 16.6% | [2] 2.1% | [3] 6.75% | [4] 21.4% | [5] 14.5% | [6] 2.85%

COc1ccc2c(c1)OC(C)(C)c1c-2n(C)c2c(F)cccc2c1=O
inactive: [1] 14.8% | [2] 8.7% | [3] 16.1% | [4] 14.2% | [5] 5.35% | [6] 29.8%

N#CCCOC(=O)Nc1cccc(Cl)c1
inactive: [1] 41.7% | [2] 15.4% | [3] 27.3% | [4] 7.3% | [5] -7.2% | [6] 33.6%

O=C1c2cc([N+](=O)[O-])ccc2-c2c(Cl)cc(NC(=O)C(F)(F)F)cc21
inactive: [1] -0.5% | [2] -11.3% | [3] 1.65% | [4] -40% | [5] 6.9% | [6] -2.55%

O=c1ncccn1C1OC(CO)C(O)C1F (configuration not stated)
inactive: [1] 4.75% | [2] -6.7% | [3] 9.5% | [4] -7.15% | [5] 3.75% | [6] -1.7%

Cc1cccc(C)c1Nc1n[nH]c(=S)s1
inactive: [1] 18.3% | [2] 33.8% | [3] 45.5% | [4] 0.8% | [5] 44.5% | [6] 13.9%

CN(CC(=O)NC(Cc1ccccc1)C(=O)O)C(=O)OCc1ccccc1 (configuration not stated) (Cbz-[Sar]-[ξF]-OH)
inactive: [1] -16.9% | [2] -7.95% | [3] -1.2% | [4] -6.2% | [5] -16.1% | [6] -10.6%

COc1ccc(CCNC(=O)CC2CCN(C)CC2)cc1OC
inactive: [1] -1.05% | [2] -6.7% | [3] 10.2% | [4] -7.4% | [5] 15.2% | [6] -3.75%

CC(=O)SSC12CC3CC(CC(C3)C1)C2
inactive: [1] -24.6% | [2] -17.4% | [3] -4.75% | [4] -48.9% | [5] 0.55% | [6] -7.7%

COc1cc(OC)c(C(C)=O)c(O)c1OC
inactive: [1] 2.75% | [2] 1.05% | [3] 10.9% | [4] 10.6% | [5] 11.1% | [6] 15.2%

O=C(CCCSCCCC(=O)NN=C1CCSCC1)NN=C1CCSCC1
inactive: [1] -0.9% | [2] -4.3% | [3] 10.8% | [4] 21.2% | [5] -7.85% | [6] -7.65%

FC(F)(F)C(F)(F)C(F)(F)c1nc(C(F)(F)C(F)(F)C(F)(F)F)nc(C(F)(F)C(F)(F)C(F)(F)F)n1
inactive: [1] 22.1% | [2] -1% | [3] 31.5% | [4] 18.6% | [5] 15.1% | [6] 25.6%

Cc1cc(O)cc(O)c1C(=O)O[C@]1(C)C(=O)C=C2C=C(/C=C/C(=O)O)OC=C2C1=O
inactive: [1] -2.6% | [2] -16.9% | [3] -9.95% | [4] 9.6% | [5] -13.5% | [6] -3.9%

CC(=O)OC1CCC2(C)C3=CCC4(C)C(C(C)=O)=CCC4C3CCC2C1 (configuration not stated)
inactive: [1] -27.9% | [2] -21.9% | [3] -29.2% | [4] 12.6% | [5] -22.9% | [6] -23.1%

CCN(CCNc1cc(OC)cc2cccnc12)c1ccccc1
inactive: [1] 59.9% | [2] 20.7% | [3] 48.4% | [4] 23.2% | [5] 47% | [6] 68.2%

COc1cc(/C=C/C(C)=O)ccc1OP(=O)(O)O
inactive: [1] -22.4% | [2] -24.4% | [3] -29.8% | [4] 0.1% | [5] -32.1% | [6] 7.65%

COc1ccc(NC(=S)NC(=O)c2ccccc2)cc1OC
inactive: [1] 31.8% | [2] 4.15% | [3] 21.9% | [4] 3% | [5] -1.2% | [6] 15.4%

COc1ccc(NC(C)=O)cc1C1CCC(=O)N1 (configuration not stated)
inactive: [1] 12.2% | [2] 7.25% | [3] -1.65% | [4] 10.1% | [5] -19% | [6] -23.6%

CCOC(=O)C1CCCc2sc(N)c(C#N)c21 (configuration not stated)
inactive: [1] 1.15% | [2] -13.8% | [3] 4.2% | [4] -28.4% | [5] 3.15% | [6] 0.95%

O=C1NC(=O)C(c2cccc(F)c2)N1 (configuration not stated)
inactive: [1] -12.1% | [2] -12.3% | [3] 9.7% | [4] -9% | [5] 4.7% | [6] -7.7%

COc1cc(/C=N/N2CC(=O)N(c3ccccc3)CC2=O)cc(OC)c1
inactive: [1] -469% | [2] 18.1% | [3] 23.7% | [4] 7.1% | [5] 10.8% | [6] 13.1%

CN1CC[C@H]([C@@H](O)c2ccccc2)C1=O
inactive: [1] 4.95% | [2] -7% | [3] -3.5% | [4] -34.4% | [5] 0.35% | [6] 5.7%

COC(=O)CC[N+]1=CCC(c2ccccc2)(c2ccccc2)O1
inactive: [1] -9.55% | [2] -24.9% | [3] -20.8% | [4] 5.8% | [5] -15.9% | [6] -7.65%

O=C1c2ccccc2C(=O)N1[C@@H](Cc1ccccc1)C(=O)n1cccc1CO
inactive: [1] 14.8% | [2] 21.4% | [3] 20.8% | [4] 25.5% | [5] 28.9% | [6] 10.9%

CC[N+](CC)=c1ccc2nc3c(cc(Nc4ccccc4)c4ccccc43)oc-2c1.[Cl][Zn][Cl]
inactive: [1] 18.4% | [2] 1.4% | [3] 22.2% | [4] 20.9% | [5] -0.55% | [6] 15.4%

CCOC(=O)c1cc(O)cc(=O)n1C1OC(COC(=O)c2ccccc2)C(OC(=O)c2ccccc2)C1OC(=O)c1ccccc1 (configuration not stated)
inactive: [1] 49.5% | [2] -19.4% | [3] 32.6% | [4] 3.35% | [5] -9.15% | [6] -10.8%

CN[C@H]1CC[C@]23C[C@]24CC[C@]2(C)[C@@H]([C@H](C)N(C)C)CC[C@@]2(C)[C@@H]4CC[C@H]3C1(C)C
inactive: [1] 1.3% | [2] -4.65% | [3] 9.2% | [4] 6.35% | [5] 8.25% | [6] -63.8%

Nc1nc2cc(Cl)c(O)cc2o1
inactive: [1] -3.25% | [2] -11.6% | [3] -3.5% | [4] -6.7% | [5] -3.55% | [6] -7.9%

CN(C)CCCOCCn1c2c(c3ccccc31)CCCC2
inactive: [1] 19.2% | [2] -1.2% | [3] 12.9% | [4] -2.95% | [5] 15.8% | [6] -89.5%

Cc1cc(C)c(C#[N+][O-])c(C)c1C#[N+][O-]
inactive: [1] 5.9% | [2] 8.1% | [3] -5.8% | [4] 13.7% | [5] -1.1% | [6] 15.4%

CS(=O)(=O)OCCCCCCCCCCCC1C=CCC1 (configuration not stated)
inactive: [1] 10.3% | [2] -32.4% | [3] 5.15% | [4] 11.8% | [5] -8.25% | [6] 3.1%

From PubChem BioAssay (NCI)
